# Assay results: PubChem BioAssay AID504697 (The Scripps Research Institute Molecular Screening Center, 2011)
# A number with no mark means an inactive call. Active and inactive are the calls of the source.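 How the source made its calls: active means EC50 at or below 10 µM; inactive means EC50 above 10 µM.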
# Test: fluorescence interference artefacts, compound only, dose response, artefact control for cardiac thin filament activator project, biochemical, no RTF in test wells (AID 504697);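 further: emission near 535 nm under roughly 485 nm excitation as for IANBD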
# Conditions: compound-only fluorescence in RTF assay buffer with Ca2+ (no RTF in test wells), artifact counterscreen
row,Compound,EC50
1,CC(=O)Nc1ccc(N=Cc2nc(-c3ccc(C)cc3)oc2O)cc1,20 µM
2,CC(=O)Nc1cc(C(=O)NCc2ccco2)ccc1Sc1ccc(F)cc1,> 71.5 µM
3,C=CCn1c(C)c(/C=C/c2cc[n+](C)cc2)c2ccccc21,4.64 µM (active)
4,COc1cc(OC)c(C(=O)OC(C)C(=O)Nc2cccc(C(F)(F)F)c2)cc1OC (stereo not given),> 71.5 µM
5,O=C(c1ccc(COc2ccccc2Br)o1)N1N=C(C(F)F)CC1(O)C(F)F (stereo not given),> 71.5 µM
6,O=C(CSc1nnc(COc2ccccc2)o1)N1CCN(c2ccccc2)CC1,> 71.5 µM
7,CC1CN(c2ccc(NS(=O)(=O)c3ccccc3)cc2C(=O)O)CC(C)O1 (stereo not given),> 71.5 µM
8,O=C(Nc1ccccc1)NC1CS(=O)(=O)CC1O (stereo not given),> 71.5 µM
9,COc1ccc(C(=O)/C=C/c2cn(CC(O)CN3CCN(C)CC3)c3ccccc23)cc1OC (stereo not given),25.7 µM
10,O=C(CO/N=C/c1ccccc1OC(F)F)NCc1cccs1,> 71.5 µM
11,O=C1c2ccsc2SCCN1Cc1ccc(F)cc1,> 71.5 µM
12,c1ccc(Cn2c(-c3ccccc3)nc3nc4ccccc4nc32)cc1,> 71.5 µM
13,COc1ccccc1NC(=O)COC(=O)c1cnc(C)cn1,> 71.5 µM
14,O=[n+]1c2c(n([O-])c3cc(F)c(N4CCCC4)cc31)CCC2,9.61 µM (active)
15,O=C(Nc1ccccc1-c1ccccc1)c1ccc(Cl)c([N+](=O)[O-])c1,> 71.5 µM
